Results reported in PubChem BioAssay (NCI).
The panel holds about 83,000 compounds, 20% with a hit somewhere; the sample as a whole holds those more often.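 Plates (96-well) were seeded with cells, treated with compound at one concentration, and incubated for 48 hours before percent growth was determined.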 A number with no mark means an inactive call. Active and inactive are the calls of the source. Rule for the calls: active = growth percent below 10; inactive = the rest.

How the values were obtained:
Experiment in all cases: NCI-60 one-dose screen, 48 h (100 = growth as untreated, 0 = no growth, -100 = all killed)
Details in all cases: 10 µM
EKVX NSCLC = test system: EKVX NSCLC
SN12C renal = test system: SN12C renal
UO-31 renal = test system: UO-31 renal
TK-10 renal = test system: TK-10 renal
ACHN renal = test system: ACHN renal
CAKI-1 renal = test system: CAKI-1 renal
A498 renal = test system: A498 renal
CCRF-CEM leukemia = test system: CCRF-CEM leukemia
MOLT-4 leukemia = test system: MOLT-4 leukemia
SR leukemia = test system: SR leukemia
RPMI-8226 leukemia = test system: RPMI-8226 leukemia
OVCAR-8 ovarian = test system: OVCAR-8 ovarian
OVCAR-5 ovarian = test system: OVCAR-5 ovarian
OVCAR-4 ovarian = test system: OVCAR-4 ovarian
SK-OV-3 ovarian = test system: SK-OV-3 ovarian
IGROV1 ovarian = test system: IGROV1 ovarian
OVCAR-3 ovarian = test system: OVCAR-3 ovarian
HS 578T breast = test system: HS 578T breast
NCI/ADR-RES ovarian = test system: NCI/ADR-RES ovarian
T-47D breast = test system: T-47D breast

Structure (SMILES)	growth (EKVX NSCLC) [%]	growth (SN12C renal)	growth (UO-31 renal)	growth (TK-10 renal)	growth (ACHN renal)	growth (CAKI-1 renal)	growth (A498 renal)	growth (CCRF-CEM leukemia)	growth (MOLT-4 leukemia)	growth (SR leukemia)	growth (RPMI-8226 leukemia)	growth (OVCAR-8 ovarian)	growth (OVCAR-5 ovarian)	growth (OVCAR-4 ovarian)	growth (SK-OV-3 ovarian) [%]	growth (IGROV1 ovarian)	growth (OVCAR-3 ovarian)	growth (HS 578T breast)	growth (NCI/ADR-RES ovarian)	growth (T-47D breast) [%]
COc1ccc2c(c1)C(=O)c1c-2c(OCCN2CCCCC2)nc2ccc(OC)cc12	39.6	20%	-6.08% (active)	41.1%	9.5% (active)	-11.5% (active)	53.7%	14.3%	8.36% (active)	2.46% (active)	16.4%	18.6%	63.6%	41.9%	34.5	4.11% (active)	22%	57.8%	26%	36.6
Cc1nc2oc3ccccc3c(=O)c2cc1C(=O)NCc1ccccc1	69.3	99%	63.3%	87.6%	63.3%	52%	92.5%	76.9%	66.7%	69.7%	80.4%	90.4%	81.8%	67.9%	110	102%	93.3%	105%	55.4%	53.9
COc1ccc2c(c1)C(=O)c1c-2c(=O)n(CCCN(C)C)c2cc(OC)c(OC)cc12	113	53.1%	64.6%	102%	31.9%	10.6%	85.5%	15.4%	13.8%	1.53% (active)	66.6%	62.1%	130%	74.4%	69.9	67.2%	94.9%	119%	58.7%	81.2
C=C(C(=O)c1ccccc1)C(NC(C)(C)C)c1ccccc1 (centres undefined)	52.3	2.42% (active)	-51.7% (active)	9.63% (active)	-59.4% (active)	6.9% (active)	94.1%	5.75% (active)	4.36% (active)	-17.7% (active)	-3.32% (active)	-32% (active)	-29.2% (active)	-13.1% (active)	67.9	3.59% (active)	-65.9% (active)	36.8%	-7% (active)	
COc1ccc(-c2nc3ncccn3c2-c2nnc(-c3ccsc3C)o2)cc1	94.5	87.7%	73.8%	96.7%	72.3%	82.9%	99.4%	90.1%	97%	83.4%	86.9%	25.2%	102%	25.7%	54.4	94.7%	55.4%	56.4%	61.1%	92.1
c1ccc(C(NC2CC3CCC2C3)c2ccccc2)cc1 (centres undefined)	96.8	94%	65%	95.9%	98.9%	87.7%	116%	87.6%	94%	90.2%	96.2%	105%	101%	108%	95.9	109%	114%	111%	103%	99.9
NC1(C(=O)O)CSSC1	78.9	39.5%	57.6%	64.3%	49.4%	101%	56.2%	78.5%	87.3%	89.5%	100%	40.7%	113%	76.8%	108	90%	93%	53.6%		
CCCN(CCC)CCC(O)c1cc2c(c3ccccc13)CCCC2 (centres undefined)	87.9	82%	71.4%	101%	86.9%	96.1%	74.4%	93.8%	92.9%	75.3%	86.1%	102%	84.9%	103%	90.1	77.8%		88%		68.9
COc1cc(-c2cc(C(=O)N3CCN(C(=O)c4ccccc4NCc4ccco4)CC3)nc3cc(-c4ccccc4)nn23)cc(OC)c1OC	49	44.4%	6.15% (active)	35.8%	53.6%	12%	-0.0574% (active)	19.3%	37.8%	-2.88% (active)	21.3%	39.5%	64.1%	68.6%		23%	-37.8% (active)	36.5%	6.24% (active)	50.9
N=C1c2nc3n(c2C(=O)c2nc4n(c21)CCCC4)CCCC3	95.6	-86.1% (active)	46.9%	128%	69.4%	88.8%	52.1%	92.9%	85.4%	69.5%	82.2%	91.5%	-57.8% (active)	96.2%	95		98.4%	-28.7% (active)	85.7%	71.9
O=C1OCC2=C1C(c1cccc(Cl)c1)c1cc3c(cc1N2CCO)OCCO3 (centres undefined)	49.4	30%	22.1%	68.4%	30.5%	19.9%	-18.1% (active)	6.58% (active)	21.1%	32.4%	20.2%	1.27% (active)	30.3%	56.2%	26.1		-52.2% (active)	-6.14% (active)	0.234% (active)	73.5
Nc1nccc(Nc2ccccc2)n1	107	119%	94.7%	122%	100%	118%	97.3%	89.8%	96.3%	102%	96.6%	100%	95.9%	108%	109	127%	114%	107%		112
CCN(CC)CCNc1ccc(CO)c2oc3cc(Cl)ccc3c(=O)c12	88.7	76.3%	54.4%	82.7%	60.9%	87.3%	50.9%	66.6%	62.3%	50.1%	85.7%	59.4%	104%	78.7%	92.9		91.8%	99%	74.2%	117
COc1ccc(/C(=C2\O[C@@H]([C@H]3COC(C)(C)O3)[C@H]3OC(C)(C)O[C@@H]23)c2cc(OC)c(OC)c(OC)c2)cc1O	90.2	57.7%	49.1%	109%	44.7%	93%	63.3%	47.9%	59.9%	25.4%	63.7%	68.3%	95.4%	99.2%	38		48%	-22.2% (active)	10.1%	121
CCN(CC)CCOc1nc2ccc(OC)cc2c2c1-c1ccc(OC)cc1C2=O	25.2	29.3%	-44.4% (active)	8.74% (active)	-93% (active)	-4.67% (active)	25.4%	5.22% (active)	3.68% (active)	-14.8% (active)	-24.5% (active)	-60.1% (active)	49.3%	-6.86% (active)	30.9	-48.8% (active)	-94.2% (active)	10.3%	0.706% (active)	68.7
N=c1nc(N)ncn1-c1ccccc1	99.7	87.3%	94.5%	102%	101%	97.9%	83.8%	84.9%	109%	97.4%	97.7%	99.5%	95%	100%	96.3	104%	116%	101%	102%	86.5
